Measured values from article PMC5700166.
Residue numbers refer to the chain shown, from its start.

Key:
Test in all cases: protein-binding microarray (PBM); PBM: ~300 nM protein, 6 mM HEPES pH 7.8, 80 mM KCl, 0.5 mM EDTA, 0.5 mM EGTA, 6% glycerol, 35 ng/ul poly-dIdC, 1% milk, 1 h, room temperature; Ap Aiptasia and Nv Nematostella (sea anemones) / Co Capsaspora / Aq Amphimedon (sponge) / Dm Drosophila / Hu human; RHD is the Rel homology domain; high values mean tight binding
Conditions in all cases: dsDNA, one strand shown
[1] = target: T1, GST-Ap-NF-kB RHD (Exaiptasia pallida (Aiptasia), UniProt A0A913YAJ5 2-422)
T1 sequence: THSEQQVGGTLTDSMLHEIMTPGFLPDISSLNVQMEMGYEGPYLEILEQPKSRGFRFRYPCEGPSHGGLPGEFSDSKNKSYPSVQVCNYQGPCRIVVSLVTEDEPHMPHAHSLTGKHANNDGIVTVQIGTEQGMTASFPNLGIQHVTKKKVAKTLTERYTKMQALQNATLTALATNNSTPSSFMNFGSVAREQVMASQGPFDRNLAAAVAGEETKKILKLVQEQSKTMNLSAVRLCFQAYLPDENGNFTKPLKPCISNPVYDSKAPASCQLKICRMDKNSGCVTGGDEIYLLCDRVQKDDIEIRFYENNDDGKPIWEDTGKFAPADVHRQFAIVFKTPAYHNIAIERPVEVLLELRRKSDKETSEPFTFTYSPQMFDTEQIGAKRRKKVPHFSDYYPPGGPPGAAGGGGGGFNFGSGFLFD

[2] = target: T2, GST-Nv-NF-kB (Cys allele) (Nematostella vectensis, UniProt E5G601 2-411)
T2 sequence: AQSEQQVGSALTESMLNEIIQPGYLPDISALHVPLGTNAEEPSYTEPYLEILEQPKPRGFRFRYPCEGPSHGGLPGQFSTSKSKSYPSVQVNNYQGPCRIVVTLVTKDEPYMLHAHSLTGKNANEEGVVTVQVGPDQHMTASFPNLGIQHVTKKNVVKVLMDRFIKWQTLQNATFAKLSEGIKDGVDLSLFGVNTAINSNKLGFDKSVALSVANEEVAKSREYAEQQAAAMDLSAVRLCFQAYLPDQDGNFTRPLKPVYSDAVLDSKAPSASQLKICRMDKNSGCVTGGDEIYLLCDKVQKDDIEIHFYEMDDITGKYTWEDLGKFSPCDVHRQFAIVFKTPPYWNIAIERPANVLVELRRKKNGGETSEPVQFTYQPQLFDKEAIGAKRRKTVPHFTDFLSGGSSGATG

[3] = target: T3, GST-Nv-NF-kB (Ser allele) (Nematostella vectensis, UniProt A7UNT2 2-411)
T3 sequence: T2 sequence with Q21R, C66S, S207N, E215Q, V217A, E225K, A268E, D399E

[4] = target: T4, GST-Co-NF-kB (Capsaspora owczarzaki, UniProt F1ARL5 200-546)
T4 sequence: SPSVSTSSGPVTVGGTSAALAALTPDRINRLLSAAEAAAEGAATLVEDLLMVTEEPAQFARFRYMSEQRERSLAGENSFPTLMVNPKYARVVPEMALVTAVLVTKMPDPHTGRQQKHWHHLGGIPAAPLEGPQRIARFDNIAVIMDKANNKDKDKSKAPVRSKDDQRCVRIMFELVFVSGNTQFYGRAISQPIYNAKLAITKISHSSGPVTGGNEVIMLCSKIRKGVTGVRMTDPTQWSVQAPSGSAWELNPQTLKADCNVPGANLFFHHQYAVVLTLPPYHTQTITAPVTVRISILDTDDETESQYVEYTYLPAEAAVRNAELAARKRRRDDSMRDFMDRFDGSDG

[5] = target: T5, GST-Dm-Relish (Drosophila melanogaster, UniProt Q94527 99-473)
T5 sequence: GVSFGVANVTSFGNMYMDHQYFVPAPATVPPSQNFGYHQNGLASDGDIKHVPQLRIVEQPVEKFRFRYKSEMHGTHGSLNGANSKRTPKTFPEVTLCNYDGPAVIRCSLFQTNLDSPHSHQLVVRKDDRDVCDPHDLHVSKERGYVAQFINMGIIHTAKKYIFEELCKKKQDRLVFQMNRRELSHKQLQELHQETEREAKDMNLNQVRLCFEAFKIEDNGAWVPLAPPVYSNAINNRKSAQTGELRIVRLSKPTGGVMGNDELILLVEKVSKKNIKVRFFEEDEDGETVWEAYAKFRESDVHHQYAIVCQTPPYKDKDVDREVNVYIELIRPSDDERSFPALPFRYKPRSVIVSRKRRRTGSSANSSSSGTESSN

[6] = target: T6, GST-Aq-NF-kB (Amphimedon queenslandica, UniProt A9Y5G7 2-389)
T6 sequence: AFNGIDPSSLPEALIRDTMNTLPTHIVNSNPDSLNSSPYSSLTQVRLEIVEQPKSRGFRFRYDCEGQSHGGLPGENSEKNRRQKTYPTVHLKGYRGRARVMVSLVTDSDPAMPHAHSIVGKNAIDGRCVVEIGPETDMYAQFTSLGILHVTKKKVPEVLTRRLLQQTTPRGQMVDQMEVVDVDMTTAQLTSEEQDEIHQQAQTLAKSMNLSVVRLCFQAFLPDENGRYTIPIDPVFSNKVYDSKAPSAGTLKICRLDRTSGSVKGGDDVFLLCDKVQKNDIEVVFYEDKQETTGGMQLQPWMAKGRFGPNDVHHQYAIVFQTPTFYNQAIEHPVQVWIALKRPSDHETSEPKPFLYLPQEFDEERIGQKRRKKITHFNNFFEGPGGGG

[7] = target: GST-Hu-p50 (Homo sapiens, UniProt P19838 7-356)
GST-Hu-p50, sequence (P19838 7-356): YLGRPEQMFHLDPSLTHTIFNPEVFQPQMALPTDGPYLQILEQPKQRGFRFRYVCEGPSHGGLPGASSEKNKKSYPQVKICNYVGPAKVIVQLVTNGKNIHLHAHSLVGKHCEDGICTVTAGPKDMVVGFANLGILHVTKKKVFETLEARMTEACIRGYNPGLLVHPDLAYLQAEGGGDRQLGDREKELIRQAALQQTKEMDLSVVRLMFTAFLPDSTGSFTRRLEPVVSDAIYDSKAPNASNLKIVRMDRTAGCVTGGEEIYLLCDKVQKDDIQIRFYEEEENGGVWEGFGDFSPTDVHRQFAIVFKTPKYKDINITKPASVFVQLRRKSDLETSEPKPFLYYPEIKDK

Sequence	binding signal [1]	binding signal [2]	binding signal [3]	binding signal [4]	binding signal [5]	binding signal [6]	binding signal [7]
CCGATTAACATCAAAAATCCCCGTGATGTTAATCGGGTCTTGATTCGCTTGACGCTGCTG	9.77 z-score	10.8 z-score	11.1 z-score	6.22 z-score	10.1 z-score	8.1 z-score	7.67 z-score
CCGATTAACATCACGGTATTCCCTGATGTTAATCGGGTCTTGATTCGCTTGACGCTGCTG	4.35 z-score	3.63 z-score	3.91 z-score	3.34 z-score	6.53 z-score	6 z-score	1.52 z-score
CCGATTAACATCAGGGGACTTTATGATGTTAATCGGGTCTTGATTCGCTTGACGCTGCTG	7.86 z-score	8.29 z-score	7.92 z-score	3.64 z-score	8.18 z-score	7.13 z-score	6.72 z-score
CCGATTAACATCAGGGTATTTTATGATGTTAATCGGGTCTTGATTCGCTTGACGCTGCTG	5.82 z-score	8.31 z-score	7.61 z-score	3.22 z-score	5.65 z-score	7.07 z-score	5.87 z-score
CCGATTAACATCAAAATCCCAGTTGATGTTAATCGGGTCTTGATTCGCTTGACGCTGCTG	1.67 z-score	1.47 z-score	1.74 z-score	1.27 z-score	5.96 z-score	1.75 z-score	1.82 z-score
CCGATTAACATCAGGGAAATCTATGATGTTAATCGGGTCTTGATTCGCTTGACGCTGCTG	3.65 z-score	5.31 z-score	6.44 z-score	4.52 z-score	1.64 z-score	4.71 z-score	4.1 z-score
CCGATTAACATCAGATTCCCCCCTGATGTTAATCGGGTCTTGATTCGCTTGACGCTGCTG	8.5 z-score	7.01 z-score	8.24 z-score	10 z-score	6.72 z-score	6.38 z-score	7.1 z-score
CCGATTAACATCAATTCTCCCCCTGATGTTAATCGGGTCTTGATTCGCTTGACGCTGCTG	6.48 z-score	6.19 z-score	8.64 z-score	10.7 z-score	3.06 z-score	5.16 z-score	6.9 z-score
CCGATTAACATCAGGATAACCCCTGATGTTAATCGGGTCTTGATTCGCTTGACGCTGCTG	4.52 z-score	3.22 z-score	1.82 z-score	1.72 z-score	2.74 z-score	5.12 z-score	3.08 z-score
CCGATTAACATCAAATGTTCCCCTGATGTTAATCGGGTCTTGATTCGCTTGACGCTGCTG	5.58 z-score	6.77 z-score	7.62 z-score	9.87 z-score	5.59 z-score	6.21 z-score	4.41 z-score
CCGATTAACATCAGGGGATTCACTGATGTTAATCGGGTCTTGATTCGCTTGACGCTGCTG	7.47 z-score	7.31 z-score	7.91 z-score	3.35 z-score	10.3 z-score	6.42 z-score	6.59 z-score
CCGATTAACATCATTCCCGGGAATGATGTTAATCGGGTCTTGATTCGCTTGACGCTGCTG	2.49 z-score	4.09 z-score	3.45 z-score	5.77 z-score	1.81 z-score	3.95 z-score	2.31 z-score
CCGATTAACATCAGGGGGTTCCATGATGTTAATCGGGTCTTGATTCGCTTGACGCTGCTG	7.79 z-score	5.3 z-score	5.6 z-score	1.97 z-score	9.47 z-score	6.05 z-score	5.73 z-score
CCGATTAACATCAGGGAATCACCTGATGTTAATCGGGTCTTGATTCGCTTGACGCTGCTG	6.2 z-score	6.62 z-score	6.17 z-score	2.45 z-score	10.3 z-score	6.99 z-score	5.35 z-score
CCGATTAACATCAAAACTCCCCATGATGTTAATCGGGTCTTGATTCGCTTGACGCTGCTG	7.13 z-score	6.03 z-score	6.69 z-score	5.85 z-score	5.96 z-score	5.83 z-score	5.36 z-score
CCGATTAACATCAAAAGTACCCCTGATGTTAATCGGGTCTTGATTCGCTTGACGCTGCTG	4.78 z-score	4.21 z-score	6.09 z-score	5.19 z-score	7.17 z-score	4.81 z-score	4.42 z-score
CCGATTAACATCAAGAAATCCCCTGATGTTAATCGGGTCTTGATTCGCTTGACGCTGCTG	9.62 z-score	11.5 z-score	12.5 z-score	4.27 z-score	9.61 z-score	7.7 z-score	7.69 z-score
CCGATTAACATCAGGGGAGACCCTGATGTTAATCGGGTCTTGATTCGCTTGACGCTGCTG	6.47 z-score	4.51 z-score	4.3 z-score	3.35 z-score	6.91 z-score	6.37 z-score	3.38 z-score
CCGATTAACATCAAATATCCCCCTGATGTTAATCGGGTCTTGATTCGCTTGACGCTGCTG	8.79 z-score	8.51 z-score	8.83 z-score	8.39 z-score	7.63 z-score	6.9 z-score	6.58 z-score
CCGATTAACATCAGGGGAAACAATGATGTTAATCGGGTCTTGATTCGCTTGACGCTGCTG	5.65 z-score	7.25 z-score	9.76 z-score	8.67 z-score	3.09 z-score	4.59 z-score	5.36 z-score
CCGATTAACATCAGAACTTCCCCTGATGTTAATCGGGTCTTGATTCGCTTGACGCTGCTG	7.33 z-score	9 z-score	7.95 z-score	6.75 z-score	7.85 z-score	7.57 z-score	6.4 z-score
CCGATTAACATCAGAAACTCCCCTGATGTTAATCGGGTCTTGATTCGCTTGACGCTGCTG	8.69 z-score	7.68 z-score	7.84 z-score	5.37 z-score	7.08 z-score	7.47 z-score	6.42 z-score
CCGATTAACATCACAAAACCCCCTGATGTTAATCGGGTCTTGATTCGCTTGACGCTGCTG	9.76 z-score	9.02 z-score	10.5 z-score	3.3 z-score	10.4 z-score	7.82 z-score	8.21 z-score
